PubChem BioAssay (NCATS)
A number with no mark means an inactive call. Records with an inconclusive call do not appear. Active and inactive are the calls of the source. Unless noted, calls follow the shape of the dose curve; as a rule, active = well fitted curve in the direction sought with a large enough effect; inconclusive = small, poorly fitted or top-dose-only effect, or another doubt; inactive = no such curve, though single readings can be large; an effect the other way counts as inactive or inconclusive.

Experiments:
[1] = molecular target: Lysosomal acid glucosylceramidase (Homo sapiens) (UniProt P04062); assay: Glucocerebrosidase-p2 (AID 348; in the data active = potency below about 10 µM; also: potency is read from the fitted curve at half-maximal effect); conditions: purified GBA, blue fluorogenic substrate, 40 min
Method in brief: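 Normal human glucocerebrosidase (0.2 nM) with blue fluorogenic substrate (80 uM final) in citrate/phosphate pH 5.9 with 10mM sodium taurocholate, 0.01% tween-20; 40 min RT, NaOH/glycine stop; fluorescence Ex 365/Em 440; AC50 from a titration from 0.6 nM upwards.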

[2] = AP1 Signaling Pathway (AID 357; active = well fitted curve in either direction with a large enough effect, not every such curve was filed as active;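 also: ME-180 reporter cells stimulated with EGF at its EC50 level; % is scaled to controls: 0 for no effect and ±100 for the full control effect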); conditions: ME-180 AP-1-bla reporter, EGF-induced, beta-lactamase ratio, 5 h; at 7.69 µM (top of the series) unless noted
Method in brief: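 A ratiometric CCF4 readout (405 nm excitation; 460 and 530 nm emission) quantified AP-1-driven beta-lactamase in ME-180 cells after 5 h with compound and EC50 EGF; AC50 values were derived for activators and inhibitors.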

[3] = molecular target: Cytochrome P450 1A2 (Homo sapiens) (UniProt P05177); assay: p450-cyp1a2 (AID 410; calls by dose curve; also: potency is read from the fitted curve at half-maximal effect); conditions: recombinant CYP1A2, luciferin-ME demethylation, luminescence; series mostly up to 57 µM
Method in brief: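 20nM CYP1A2, 100uM Luciferin-ME (=Km), 100mM KPO4; cpd 10 min RT; +NADPH regen, 60 min RT; stop/detect 20 min; luminescence. Normalized to furafylline 57 uM = full inhibition.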

[4] = NFAT Signaling Pathway (AID 444; active = well fitted curve in either direction with a large enough effect, not every such curve was filed as active;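 also: carbachol stimulus at about its EC50 of 1 µM final; % is scaled to controls: 0 for no effect and ±100 for the full control effect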); conditions: Jurkat NFAT-bla M1, carbachol, beta-lactamase ratio, 5 h; at 7.69 µM (top of the series) unless noted
Method in brief: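 Jurkat cells with NFAT-driven β-lactamase reporter and co-expressed M1 receptor, stimulated with carbachol (final 1 uM, ~EC50), compound titration, 5 h at 37 °C. CCF4 loaded 1 h at RT; 460/530 nm ratio gave %activity and AC50.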

[5] = Stat Signaling Pathway (AID 446; active = well fitted curve in either direction with a large enough effect, not every such curve was filed as active;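 also: ME-180 cervical cancer cells given 40 pM IL-6 alongside compound; SIE-controlled beta-lactamase reporter measured as 460/530 nm FRET emission ratio; % is scaled to controls: 0 for no effect and ±100 for the full control effect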); conditions: ME-180 SIE beta-lactamase reporter, IL-6 stimulated, 5 h; at 7.69 µM (top of the series) unless noted
Method in brief: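 Compound effects on IL-6-induced STAT reporter activity were measured in ME-180 cells. After overnight culture, cells were co-treated with 40 pM IL-6 for 5 hrs before beta-lactamase substrate loading at room temperature.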

[6] = molecular target: Glucocorticoid receptor (Homo sapiens) (UniProt P04150); assay: GR-EFC Redistribution (AID 451; calls by dose curve; also: potency is read from the fitted curve at half-maximal effect); conditions: CHO-K1 GR-EFC translocation, beta-gal luminescence, 2 h
Method in brief: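 CHO-K1 cells expressing nuclear EA and GR-ED fragments of b-gal; compounds titrated up to 46 uM final, 2 h at 37 C. GR nuclear translocation read as complemented b-gal luminescence after 1 h RT detection.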

[7] = molecular target: Mitogen-activated protein kinase 10 (Mus musculus) (UniProt Q61831); assay: JNK3 AlphaScreen Assay (AID 530; active = well fitted curve in either direction with a large enough effect, not every such curve was filed as active;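 also: kinase came from lysate of stimulated human HepG2 cells; signal reports phosphorylation of biotinylated GST-cJun 1-79 at Ser73 with 10 µM ATP; % is scaled to controls: 0 for no effect and ±100 for the full control effect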); conditions: JNK3 lysate, c-Jun phosphorylation; series mostly up to 57.1 µM
Method in brief: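 HepG2 lysate (IL-1b/TNFa pre-activated) + biotin-GST-cJun 1-79 + anti-pSer73 cJun; cpd titration, 15 min RT; ATP 10 uM start; Tris pH 7.6, MgCl2, DTT, vanadate; beads in EDTA buffer; AlphaScreen.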

[8] = molecular target: 3',5'-cyclic-AMP phosphodiesterase 4B (Homo sapiens) (UniProt Q07343); assay: qHTS Assay for Inhibitors of PDE-IV (AID 607; active = well fitted activation curve with a large enough effect in the main read-out, with a control signal flat, not every such curve was filed as active; also: % of control where 0% means no effect); conditions: HEK293 ACTOne CNG channel cells, membrane potential fluorescence; series mostly up to 22.9 µM
Method in brief: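 ACTOne HEK293 cells carry a modified cAMP-gated CNG channel and express endogenous PDE4; plated 1000 cells/well, compounds up to 22.9 uM final. Membrane-potential dye fluorescence (ex 535/em 590) was read; parental cells received 10 uM forskolin + 100 uM RO 20-1724.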

[9] = molecular target: Cytochrome P450 3A4 (Homo sapiens) (UniProt P08684); assay: qHTS Assay for Activators of Cytochrome P450 3A4 (AID 885); conditions: recombinant CYP3A4, Luciferin-PPXE luminescence, 60 min; series mostly up to 57.1 µM; also: nearly all actives have a fitted effect of over 65% in size
Method in brief: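 CYP3A4 activity: Luciferin-PPXE O-dealkylation, 25uM substrate, 200mM KPO4, RT throughout. Read-out is luciferase luminescence; higher values reflect activation.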

[10] = molecular target: Dual specificity protein kinase CLK4 (Homo sapiens) (UniProt Q9HAZ1); assay: qHTS Assay for Inhibitors of CDC-like Kinase 4 (Kinase-Glo Assay) (AID 1770); conditions: recombinant Clk4, Kinase-Glo ATP depletion luminescence; series mostly up to 66.7 µM; also: nearly all actives have a fitted effect of over 65% in size; also: potency is read from the fitted curve at half-maximal effect
Method in brief: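 Readout: Kinase-Glo luminescence from ATP left after a 4.5 h room-temperature reaction of 25 nM Clk4 with 100 uM RS peptide and 1 uM ATP (final). Buffer: 25 mM Tris pH 7.5, 10 mM MgCl2.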

[11] = molecular target: Dual specificity protein kinase CLK4 (Homo sapiens) (UniProt Q9HAZ1); assay: qHTS Assay for Inhibitors of CDC-like Kinase 4 (ADP-Glo Assay) (AID 1771); conditions: recombinant CLK4, ADP-Glo luminescence; series mostly up to 80 µM; also: nearly all actives have a fitted effect of over 70% in size; also: potency is read from the fitted curve at half-maximal effect
Method in brief: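 25 nM Clk4, 100 uM RS peptide, 1 uM ATP (final); 2 mM MgCl2, 0.5 mM EGTA, 2.5 mM DTT, 0.01% Triton X-100; 1 hr RT. ADP-Glo readout: ATP depletion 45 min, conversion/luciferase 30 min, luminescence.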

[12] = molecular target: Dual specificity protein kinase CLK4 (Homo sapiens) (UniProt Q9HAZ1); assay: qHTS Assay for Inhibitors of CDC-like Kinase 4 (ADP-FP Assay) (AID 1795); conditions: Transcreener ADP fluorescence polarization; series mostly up to 50 µM; also: nearly all actives have a fitted effect of over 60% in size; also: potency is read from the fitted curve at half-maximal effect
Method in brief: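 FP readout: Orange Transcreener ADP2 tracer (4 nM) plus ADP antibody, read after 30 min at room temperature. Kinase step: 6.25 nM Clk4, 100 uM RS peptide, 1 uM ATP, pH 7.5, 1 h.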

[13] = molecular target: Ubiquitin carboxyl-terminal hydrolase 1 (Homo sapiens) (UniProt O94782); assay: Inhibitors of USP1/UAF1: Pilot qHTS (AID 504865); conditions: purified USP1/UAF1, Ub-rhodamine cleavage fluorescence; series mostly up to 54.9 µM; also: nearly all actives have a fitted effect of over 35% in size; also: potency is read from the fitted curve at half-maximal effect
Method in brief: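 1nM USP1/UAF1 + cpd, 15 min RT; start w/ Ub-Rho 150nM final; kinetic FL 480/540 nm, 6 reads q60 s. Buffer 50mM HEPES pH 7.8, 0.5mM EDTA, 1mM TCEP, 0.01% Tween-20, 0.1 mg/ml BSA.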

[14] = Primary qHTS for small molecule stabilizers of the endoplasmic reticulum resident proteome: Secreted ER Calcium Modulated Protein (SERCaMP) assay (AID 1508630); conditions: SH-SY5Y GLuc-SERCaMP (Gaussia luciferase released on ER calcium loss) secretion, thapsigargin, luminescence; series mostly up to 38.4 µM; also: % is scaled to controls: 0 for no effect and ±100 for the full control effect
Method in brief: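 The SH-SY5Y reporter protocol was run at 3 concentrations up to 38.3 uM (primary) or 11 concentrations (follow-up): 16 h compound, 100 nM thapsigargin for 4 h, then extracellular luciferase luminescence.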

[15] = molecular target: Glucocorticoid receptor (Homo sapiens) (UniProt P04150); assay: GR-GFP Redistribution (AID 450;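 active = compounds whose dose series gives a full or clear partial fitted curve of increased nuclear translocation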; also: potency is read from the fitted curve at half-maximal effect); conditions: U2OS GR-GFP nuclear translocation, laser cytometry, 2 h
[16] = molecular target: Cytochrome P450 2C19 (Homo sapiens) (UniProt P33261); assay: qHTS Assay for Inhibitors and Substrates of Cytochrome P450 2C19 (AID 899); conditions: recombinant CYP2C19, luciferin-H EGE luminescence; series mostly up to 57.1 µM; also: potency is read from the fitted curve at half-maximal effect; nearly all actives have a fitted effect of over 60% in size
Method in brief: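 Luminescent read-out of luciferin formed from Luciferin-H EGE (10uM, equal to KM). Enzyme 5nM in 50mM KPO4; compound added, 10 min at 37C, then NADPH regenerating system for 60 min at 37C. Full inhibition defined by 57uM ketoconazole.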

[17] = molecular target: Cytochrome P450 3A4 (Homo sapiens) (UniProt P08684); assay: qHTS Assay for Inhibitors and Substrates of Cytochrome P450 3A4 (AID 884); conditions: recombinant CYP3A4, Luciferin-PPXE luminescence; series mostly up to 57.1 µM; also: potency is read from the fitted curve at half-maximal effect; nearly all actives have a fitted effect of over 50% in size
Method in brief: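 Luminescent readout of luciferin produced by CYP3A4 (20 nM) dealkylation of Luciferin-PPXE, 25 uM (its KM). NADPH-driven reaction ran 60 min at RT after 10 min compound preincubation; data scaled to 57 uM ketoconazole as 100% inhibition.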

[18] = qHTS Assay for Identification of Small Molecule Agonists for Hypoxia Response Element Signaling Pathway (AID 914; active = well fitted activation curve with a large enough effect in the signal ratio, with a control signal flat, not every such curve was filed as active; the % refers to the signal ratio; also: % of control where 0% means no effect); conditions: ME-180 (cervical carcinoma) HRE-bla reporter, beta-lactamase ratio, CoCl2, 17 h; activation: active compounds read high
Method in brief: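 HRE-bla ME-180 cells, overnight plating in Opti-MEM with 0.5% dialyzed FBS; cpd titration + EC50 CoCl2, 17 h, 37 degrees Celsius; CCF4 2.5 h RT; 460/530 nm ratio; AC50.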

[19] = molecular target: Cytochrome P450 2D6 (Homo sapiens) (UniProt P10635); assay: qHTS Assay for Inhibitors and Substrates of Cytochrome P450 2D6 (AID 891); conditions: recombinant CYP2D6, luciferin-ME EGE luminescence; series mostly up to 57.1 µM; also: potency is read from the fitted curve at half-maximal effect; nearly all actives have a fitted effect of over 60% in size
Method in brief: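 Luminescent read-out of luciferin formed by 5 nM human CYP2D6 demethylating 30 uM Luciferin-ME EGE (Km level) over 60 min at room temperature after NADPH regeneration addition. Data normalized to full inhibition by 1.43 uM quinidine.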

Chain of Glucocorticoid receptor (Homo sapiens) (P04150 whole entry, looked up, the tested form may be a part): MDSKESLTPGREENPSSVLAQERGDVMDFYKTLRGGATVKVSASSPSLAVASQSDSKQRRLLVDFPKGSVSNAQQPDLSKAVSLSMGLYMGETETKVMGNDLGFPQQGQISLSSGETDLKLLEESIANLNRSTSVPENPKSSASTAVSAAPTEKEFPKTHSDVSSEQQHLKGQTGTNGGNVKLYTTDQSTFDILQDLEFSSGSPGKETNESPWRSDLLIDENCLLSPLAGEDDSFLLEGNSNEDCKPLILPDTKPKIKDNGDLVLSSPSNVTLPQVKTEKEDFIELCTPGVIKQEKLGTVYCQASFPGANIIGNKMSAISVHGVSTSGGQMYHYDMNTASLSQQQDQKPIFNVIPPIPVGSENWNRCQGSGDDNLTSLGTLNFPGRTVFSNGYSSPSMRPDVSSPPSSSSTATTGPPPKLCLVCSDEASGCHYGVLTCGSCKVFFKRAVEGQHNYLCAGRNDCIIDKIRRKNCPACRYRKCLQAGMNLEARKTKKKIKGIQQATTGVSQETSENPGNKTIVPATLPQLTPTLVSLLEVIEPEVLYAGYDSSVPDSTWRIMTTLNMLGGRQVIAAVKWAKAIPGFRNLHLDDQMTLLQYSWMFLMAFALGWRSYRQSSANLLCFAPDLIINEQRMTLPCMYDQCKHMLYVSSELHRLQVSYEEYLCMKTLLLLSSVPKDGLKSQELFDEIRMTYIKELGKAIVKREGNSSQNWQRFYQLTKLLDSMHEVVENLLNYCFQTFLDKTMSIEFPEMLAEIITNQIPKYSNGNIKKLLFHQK
Chain of Lysosomal acid glucosylceramidase (Homo sapiens) (P04062 whole entry, looked up): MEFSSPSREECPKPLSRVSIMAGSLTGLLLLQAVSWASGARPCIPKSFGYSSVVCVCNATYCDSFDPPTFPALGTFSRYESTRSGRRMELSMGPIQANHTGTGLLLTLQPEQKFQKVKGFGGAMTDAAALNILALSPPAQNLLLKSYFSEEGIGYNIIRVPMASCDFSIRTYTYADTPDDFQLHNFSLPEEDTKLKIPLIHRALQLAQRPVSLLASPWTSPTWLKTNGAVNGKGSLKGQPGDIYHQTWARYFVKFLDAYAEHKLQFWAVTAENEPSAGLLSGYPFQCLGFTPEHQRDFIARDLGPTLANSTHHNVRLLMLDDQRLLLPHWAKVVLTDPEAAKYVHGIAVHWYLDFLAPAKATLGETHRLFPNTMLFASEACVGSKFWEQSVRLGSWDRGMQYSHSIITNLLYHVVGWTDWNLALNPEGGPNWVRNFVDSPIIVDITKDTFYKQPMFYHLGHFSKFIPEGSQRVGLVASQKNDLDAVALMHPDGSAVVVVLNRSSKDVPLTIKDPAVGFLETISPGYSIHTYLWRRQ
Chain of Dual specificity protein kinase CLK4 (Homo sapiens) (Q9HAZ1 whole entry, looked up): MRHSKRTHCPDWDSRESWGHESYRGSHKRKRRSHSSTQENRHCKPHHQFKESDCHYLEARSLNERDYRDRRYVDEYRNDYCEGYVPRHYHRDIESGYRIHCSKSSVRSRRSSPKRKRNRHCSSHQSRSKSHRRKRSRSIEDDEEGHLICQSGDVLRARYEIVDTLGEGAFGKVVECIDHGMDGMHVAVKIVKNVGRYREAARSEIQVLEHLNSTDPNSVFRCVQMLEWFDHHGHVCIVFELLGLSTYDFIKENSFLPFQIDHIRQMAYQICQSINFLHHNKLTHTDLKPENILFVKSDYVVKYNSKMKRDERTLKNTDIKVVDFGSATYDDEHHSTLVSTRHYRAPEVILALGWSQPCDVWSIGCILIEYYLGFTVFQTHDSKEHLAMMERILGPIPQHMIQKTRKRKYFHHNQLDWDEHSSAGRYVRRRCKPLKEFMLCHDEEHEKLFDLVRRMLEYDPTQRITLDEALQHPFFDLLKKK
Chain of Ubiquitin carboxyl-terminal hydrolase 1 (Homo sapiens) (O94782 whole entry, looked up): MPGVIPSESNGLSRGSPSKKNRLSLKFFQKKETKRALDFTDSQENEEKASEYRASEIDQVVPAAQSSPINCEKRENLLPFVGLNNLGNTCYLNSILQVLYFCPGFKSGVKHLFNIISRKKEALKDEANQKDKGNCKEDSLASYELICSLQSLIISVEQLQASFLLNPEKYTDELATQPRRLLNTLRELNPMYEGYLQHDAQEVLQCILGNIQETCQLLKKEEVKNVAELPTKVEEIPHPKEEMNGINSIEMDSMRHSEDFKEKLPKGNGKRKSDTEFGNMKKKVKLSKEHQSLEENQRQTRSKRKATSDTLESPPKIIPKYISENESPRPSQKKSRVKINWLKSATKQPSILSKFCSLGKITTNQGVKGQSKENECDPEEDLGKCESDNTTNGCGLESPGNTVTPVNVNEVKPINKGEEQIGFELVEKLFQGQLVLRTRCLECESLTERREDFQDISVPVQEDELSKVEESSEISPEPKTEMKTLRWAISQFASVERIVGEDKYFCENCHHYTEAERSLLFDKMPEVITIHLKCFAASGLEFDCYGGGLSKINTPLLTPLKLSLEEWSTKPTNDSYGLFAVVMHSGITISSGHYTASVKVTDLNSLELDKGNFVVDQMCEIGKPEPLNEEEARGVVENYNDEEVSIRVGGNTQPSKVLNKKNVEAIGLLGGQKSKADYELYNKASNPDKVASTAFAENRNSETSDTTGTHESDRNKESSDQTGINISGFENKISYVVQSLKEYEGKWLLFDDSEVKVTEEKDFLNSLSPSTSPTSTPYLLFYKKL
Chain of 3',5'-cyclic-AMP phosphodiesterase 4B (Homo sapiens) (Q07343 whole entry, looked up): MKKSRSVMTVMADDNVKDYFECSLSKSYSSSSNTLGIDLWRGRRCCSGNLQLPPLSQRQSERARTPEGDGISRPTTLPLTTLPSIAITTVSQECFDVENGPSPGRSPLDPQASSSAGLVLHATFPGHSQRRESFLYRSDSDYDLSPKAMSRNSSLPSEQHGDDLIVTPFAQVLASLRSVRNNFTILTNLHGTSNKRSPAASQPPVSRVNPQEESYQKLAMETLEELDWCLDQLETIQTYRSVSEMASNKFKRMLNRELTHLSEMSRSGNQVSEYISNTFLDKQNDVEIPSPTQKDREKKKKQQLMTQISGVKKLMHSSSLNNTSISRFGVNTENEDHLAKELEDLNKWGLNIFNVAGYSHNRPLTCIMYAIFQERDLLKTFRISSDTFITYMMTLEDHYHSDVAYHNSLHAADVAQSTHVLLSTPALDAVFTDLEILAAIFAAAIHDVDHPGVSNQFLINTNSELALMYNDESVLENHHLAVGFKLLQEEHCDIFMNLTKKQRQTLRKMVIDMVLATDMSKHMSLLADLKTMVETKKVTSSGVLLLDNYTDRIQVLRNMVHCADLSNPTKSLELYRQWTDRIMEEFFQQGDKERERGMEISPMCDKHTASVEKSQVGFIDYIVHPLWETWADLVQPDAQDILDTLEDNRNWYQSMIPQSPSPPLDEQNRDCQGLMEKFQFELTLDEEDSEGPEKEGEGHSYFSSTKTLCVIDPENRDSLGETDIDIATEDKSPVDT
Chain of Cytochrome P450 3A4 (Homo sapiens) (P08684 whole entry, looked up): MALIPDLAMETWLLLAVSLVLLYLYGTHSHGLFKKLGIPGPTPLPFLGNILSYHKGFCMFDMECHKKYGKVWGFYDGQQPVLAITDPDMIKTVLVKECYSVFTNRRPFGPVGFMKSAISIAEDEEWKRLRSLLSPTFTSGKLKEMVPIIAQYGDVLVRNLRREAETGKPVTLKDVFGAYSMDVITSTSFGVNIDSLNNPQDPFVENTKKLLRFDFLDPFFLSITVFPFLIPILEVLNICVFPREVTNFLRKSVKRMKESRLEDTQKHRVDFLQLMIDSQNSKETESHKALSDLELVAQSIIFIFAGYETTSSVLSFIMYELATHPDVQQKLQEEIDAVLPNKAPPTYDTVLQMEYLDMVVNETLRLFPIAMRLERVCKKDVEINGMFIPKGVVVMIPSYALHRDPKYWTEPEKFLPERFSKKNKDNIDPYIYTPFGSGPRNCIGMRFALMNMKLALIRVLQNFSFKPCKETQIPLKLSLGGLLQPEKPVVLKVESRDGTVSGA
Chain of Cytochrome P450 1A2 (Homo sapiens) (P05177 whole entry, looked up): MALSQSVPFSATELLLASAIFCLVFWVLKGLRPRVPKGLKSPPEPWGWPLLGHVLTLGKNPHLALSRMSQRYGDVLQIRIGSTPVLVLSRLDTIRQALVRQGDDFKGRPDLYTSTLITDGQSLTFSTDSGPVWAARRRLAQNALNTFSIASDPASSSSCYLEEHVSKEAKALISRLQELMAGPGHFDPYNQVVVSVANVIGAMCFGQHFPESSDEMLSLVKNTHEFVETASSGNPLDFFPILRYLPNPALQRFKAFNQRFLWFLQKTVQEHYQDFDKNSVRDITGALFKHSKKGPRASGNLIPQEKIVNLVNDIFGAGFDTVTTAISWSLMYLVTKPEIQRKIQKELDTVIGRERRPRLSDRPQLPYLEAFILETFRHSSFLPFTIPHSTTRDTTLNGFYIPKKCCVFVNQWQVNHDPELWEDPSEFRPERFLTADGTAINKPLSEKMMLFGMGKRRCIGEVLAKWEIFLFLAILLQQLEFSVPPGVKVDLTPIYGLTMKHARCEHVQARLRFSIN
Chain of Cytochrome P450 2C19 (Homo sapiens) (P33261 whole entry, looked up): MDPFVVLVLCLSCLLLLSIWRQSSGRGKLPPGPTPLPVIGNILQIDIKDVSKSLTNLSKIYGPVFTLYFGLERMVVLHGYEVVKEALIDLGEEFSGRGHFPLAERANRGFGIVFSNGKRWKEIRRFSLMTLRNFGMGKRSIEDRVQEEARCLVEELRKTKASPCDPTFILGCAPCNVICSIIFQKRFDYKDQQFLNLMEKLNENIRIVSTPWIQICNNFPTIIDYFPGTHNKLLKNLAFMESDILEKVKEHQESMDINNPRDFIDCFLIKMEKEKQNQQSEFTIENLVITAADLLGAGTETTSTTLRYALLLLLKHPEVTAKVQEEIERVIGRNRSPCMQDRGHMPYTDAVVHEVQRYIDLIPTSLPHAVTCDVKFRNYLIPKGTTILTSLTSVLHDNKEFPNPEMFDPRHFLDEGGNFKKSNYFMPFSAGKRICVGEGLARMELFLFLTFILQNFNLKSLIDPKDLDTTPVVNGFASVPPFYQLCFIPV

SMILES | Potency [1] [µM] | activity change, negative = inhibition [2] [%] | Potency [3] | activity change, negative = inhibition [4] [%] | activity, negative = inhibition [5] [%] | Potency [6] [µM] | Potency [7] | Potency [8] | Potency [9] | Potency [10] | Potency [11] | Potency [12] | Potency [13] | outcome [14] | Potency [15] [µM] | Potency [16] | Potency [17] | activation [18] [%] | Potency [19]
Cc1cnc(CNc2ccnc(-c3ccccc3C)n2)cn1 | > 11.4 | 3.37 | 12.6 µM (active) | -3.78 | -1.97 | > 46 | inactive | inactive | inactive | inactive | inactive | inactive | inactive | inactive | – | – | – | – | –
COc1ccc(-c2nc3cnc(OC)nc3n(CCC#N)c2=O)cc1 | > 11.4 | -7.37 | 6.31 µM (active) | -4.16 | – | > 46 | inactive | inactive | – | inactive | inactive | inactive | inactive | inactive | > 9.22 | – | – | – | –
CN(C)C(=O)c1ccc(-c2cncnc2Nc2ccccc2)cc1 | > 11.4 | -7.47 | 31.6 µM (active) | 1.8 | -6.42 | > 46 | inactive | inactive | inactive | inactive | inactive | inactive | – | inactive | > 46 | – | – | – | –
CN(Cc1ccco1)c1ccnc(-c2ccccc2C(F)(F)F)n1 | > 11.4 | 2.94 | 2.51 µM (active) | -8.64 | -4.79 | > 46 | inactive | inactive | – | inactive | inactive | inactive | – | inactive | > 46 | 7.94 µM (active) | – | – | –
COc1ncc2nc(C)c(=O)n(CCc3ccccc3)c2n1 | > 11.4 | -1.51 | 2 µM (active) | -3.03 | -12.2 | > 46 | inactive | – | inactive | inactive | inactive | inactive | inactive | inactive | > 9.22 | – | – | – | –
Cc1ccccc1-c1ccc2ncnc(NCc3cccs3)c2c1 | > 11.4 | -9.99 | 2.51 µM (active) | -15.8 | -13.1 | > 46 | inactive | – | inactive | 3.98 µM (active) | 3.55 µM (active) | 3.55 µM (active) | 14.1 µM (active) | inactive | – | – | 3.98 µM (active) | 2.83 | –
CCNc1ncc2nc(-c3ccc(F)cc3)c(=O)n(C[C@H]3CCCO3)c2n1 | > 11.4 | -0.226 | 1.26 µM (active) | 12.6 | – | > 46 | inactive | – | – | inactive | inactive | inactive | inactive | inactive | > 9.22 | – | – | – | –
N#Cc1cccc(-c2nccc(NCc3ccccc3)n2)c1 | > 11.4 | -20.8 | 0.501 µM (active) | 13.6 | -6.24 | > 46 | inactive | – | inactive | 14.1 µM (active) | 14.1 µM (active) | 15.8 µM (active) | – | inactive | > 46 | – | – | – | 7.94 µM (active)
CN(C)c1cc(-c2cccc(NS(C)(=O)=O)c2)ncn1 | > 11.4 | 3.12 | 1.26 µM (active) | 18.4 | 1.39 | > 46 | inactive | – | inactive | inactive | inactive | inactive | inactive | inactive | > 46 | – | – | – | –
O=c1c(-c2ccc(F)cc2)nc2cncnc2n1-c1ccccc1 | > 11.4 | -2.6 | 7.94 µM (active) | 11.8 | -3.31 | > 46 | inactive | – | inactive | inactive | inactive | inactive | inactive | inactive | – | – | – | – | –
Cc1cnc(CNc2ncnc3ccc(-c4ccc5c(c4)OCO5)cc23)cn1 | > 11.4 | -18.1 | 0.398 µM (active) | 14.2 | -16.2 | > 46 | – | inactive | inactive | 0.282 µM (active) | 0.398 µM (active) | 0.224 µM (active) | inactive | inactive | > 46 | – | 2.51 µM (active) | – | –
COc1cccc(-c2nccc(NCc3cccnc3)n2)c1 | > 11.4 | -20.9 | 0.158 µM (active) | 8.95 | -2.24 | > 46 | – | inactive | inactive | 7.08 µM (active) | 7.08 µM (active) | 6.31 µM (active) | inactive | inactive | > 46 | – | – | – | –
COc1ccccc1-c1nc(NCc2cccnc2)c2ccccc2n1 | > 11.4 | 10.5 | 0.794 µM (active) | -29.2 | 12.9 | > 46 | inactive | inactive | inactive | inactive | inactive | inactive | – | inactive | > 46 | – | – | – | –
